From PubChem BioAssay

Tests used:
[1] = test system: Human papillomavirus type 1a protein E7 (residues 44-93); experiment: small molecules binding HPV E7 44-93 – biochemical, small-molecule microarray, residues 44-93, 635 nm fluorescence, primary screen (AID 1108); conditions: fluorescence 635 nm, higher = more signal;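 further: E7 fragment applied at 1 µg/mL in TBST for 1 h at 4 C; score combines spot fluorescence with its signal to noise ratio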
[2] = hepatitis C replication reporter changes, two-sided – Huh7 cells, luciferase reporter, HCV replication inhibitor project, primary screen (AID 1109); conditions: Huh7 HCV replicon luciferase reporter, 48 h; higher = more signal;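 further: huh7 hepatoma cells harbouring a luciferase neomycin HCV replicon reporter; luciferase luminescence as measure of HCV replicon replication; test concentration not given here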
[3] = biological target: Left-right determination factor 2 (Homo sapiens) (UniProt O00292); experiment: small molecules binding LEFTY2 protein – biochemical, small-molecule microarray, 635 nm fluorescence scan, primary screen (AID 1110); conditions: higher = more signal
[4] = biological target: Calmodulin-1 (Homo sapiens) (UniProt P0DP23); experiment: small molecules binding calmodulin-1 with EGTA – biochemical, small-molecule microarray, Cy5-labelled CALM1, profiling panel (AID 1111); conditions: Cy5-CALM1 binding fluorescence, higher = more signal;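 further: labelled calmodulin applied in Tris saline Tween buffer holding calcium plus EGTA and DTT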
[5] = biological target: Calmodulin-1 (Homo sapiens) (UniProt P0DP23); experiment: small molecules binding Ca-loaded calmodulin-1 – biochemical, small-molecule microarray, Cy5-labelled CALM1, plus calcium, artefact control for SMM control-protein annotation, profiling panel (AID 1112); conditions: Cy5-CALM1 binding fluorescence, higher = more signal;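 further: score merges spot fluorescence with signal to noise from triplicate slides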
[6] = probe aWnt5a binding to arrayed compounds – biochemical, biotinylated probe, 635/667 nm fluorescence, primary screen (AID 1113); conditions: small-molecule microarray, higher = more signal;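 further: score merges 667 nm fluorescence intensity with signal-to-noise per printed feature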
[7] = probe aShh binding to arrayed compounds – biochemical, biotinylated probe, 635/667 nm fluorescence, primary screen (AID 1114); conditions: small-molecule microarray, higher = more signal;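 further: probe is biotin-labelled aShh protein from a stem cell growth factor screen; measures binding of labelled protein to compounds printed on the slide; score merges feature fluorescence at 667 nm with signal-to-noise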
[8] = probe aNog binding to arrayed compounds – biochemical, biotinylated probe, 635/667 nm fluorescence, primary screen (AID 1115); conditions: small-molecule microarray, higher = more signal;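 further: probe is biotinylated aNog protein used at 0.15 µg/mL for 1 h at 4 C; z-score combines 667 nm fluorescence of each spot with its signal to noise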
[9] = biological target: Torsin-1A-interacting protein 1 (Homo sapiens) (UniProt Q5JTV8); experiment: compound microarray binding of lysate hLAP1 – cell lysate, small-molecule microarray, COS7 lysate, 635/667 nm fluorescence, primary screen (AID 1116); conditions: 635 nm fluorescence, higher = more signal
[10] = biological target: Alpha-bungarotoxin (Bungarus multicinctus) (UniProt P60615); experiment: compounds binding labelled alpha-BTX control protein – biochemical, small-molecule microarray, Alexa647 label, 635/667 nm fluorescence, artefact control for SMM control protein annotation, profiling panel (AID 1117); conditions: alpha-BTX-A647 binding fluorescence, higher = more signal
Alpha-bungarotoxin (Bungarus multicinctus), sequence (P60615 whole entry, looked up): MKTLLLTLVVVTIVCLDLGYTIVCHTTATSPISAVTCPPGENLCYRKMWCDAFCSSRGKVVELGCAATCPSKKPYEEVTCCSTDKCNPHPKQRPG

Torsin-1A-interacting protein 1 (Homo sapiens), sequence (Q5JTV8 whole entry, looked up): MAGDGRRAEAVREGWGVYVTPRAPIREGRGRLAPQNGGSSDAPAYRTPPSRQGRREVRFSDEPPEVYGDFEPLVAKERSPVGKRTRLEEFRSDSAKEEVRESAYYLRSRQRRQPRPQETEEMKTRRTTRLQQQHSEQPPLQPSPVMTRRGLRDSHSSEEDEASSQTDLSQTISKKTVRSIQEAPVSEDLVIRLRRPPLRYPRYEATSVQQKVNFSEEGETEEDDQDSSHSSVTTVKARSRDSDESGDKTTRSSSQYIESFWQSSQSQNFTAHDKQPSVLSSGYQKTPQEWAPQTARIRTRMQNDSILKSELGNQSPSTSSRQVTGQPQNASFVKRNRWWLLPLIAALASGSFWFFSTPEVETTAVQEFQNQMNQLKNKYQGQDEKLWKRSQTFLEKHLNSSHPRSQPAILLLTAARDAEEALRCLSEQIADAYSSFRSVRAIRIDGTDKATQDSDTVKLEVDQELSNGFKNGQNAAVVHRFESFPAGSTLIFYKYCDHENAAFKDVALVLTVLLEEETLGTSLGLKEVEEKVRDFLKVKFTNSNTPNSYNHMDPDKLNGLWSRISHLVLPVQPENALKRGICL
Left-right determination factor 2 (Homo sapiens), sequence (O00292 whole entry, looked up): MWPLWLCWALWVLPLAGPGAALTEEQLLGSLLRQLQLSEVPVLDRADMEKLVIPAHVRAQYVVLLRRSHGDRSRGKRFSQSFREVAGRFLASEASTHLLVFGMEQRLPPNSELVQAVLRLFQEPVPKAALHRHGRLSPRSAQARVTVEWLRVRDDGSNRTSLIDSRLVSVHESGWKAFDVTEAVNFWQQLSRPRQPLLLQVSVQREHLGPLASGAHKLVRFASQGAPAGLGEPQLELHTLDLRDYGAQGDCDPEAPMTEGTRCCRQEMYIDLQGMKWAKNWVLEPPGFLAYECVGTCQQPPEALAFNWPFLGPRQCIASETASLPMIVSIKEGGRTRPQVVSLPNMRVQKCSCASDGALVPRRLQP

SMILES: Cc1ccc(C(C)CC(O)C2C=CC3C(=O)N(c4ccccc4)C(=O)C3N2Nc2ccccc2)o1 (stereo not given)
- composite z-score [1]: 1.44
- z-score [2]: -0.741
- composite z-score [3]: 0.285
- composite z-score [4]: 1.3
- composite z-score [5]: 0.125
- composite z-score [6]: 0.0802
- composite z-score [7]: 0.308
- composite z-score [8]: 1.5
- composite z-score [9]: 0.789
- composite z-score [10]: 1.3

SMILES: CC(C)(C)OC(=O)COc1cccc(C(=O)CCN2CCOCC2)c1
- composite z-score [1]: 0.219
- z-score [2]: -1.7
- composite z-score [3]: 0.0527
- composite z-score [4]: -0.501
- composite z-score [5]: -0.841
- composite z-score [6]: -0.192
- composite z-score [7]: -0.193
- composite z-score [8]: -0.419
- composite z-score [9]: -0.0786
- composite z-score [10]: -0.204

SMILES: C=C(COC)/C(=C/C[C@H](OC(=O)c1ccncc1)c1ccc(CO)o1)c1cnc2ccccc2c1
- composite z-score [1]: 1.38
- z-score [2]: -0.403
- composite z-score [3]: 0.321
- composite z-score [4]: -0.0747
- composite z-score [5]: -0.91
- composite z-score [6]: -0.0758
- composite z-score [7]: 0.337
- composite z-score [8]: -0.12
- composite z-score [9]: 0.865
- composite z-score [10]: 1.91

SMILES: O=C1N(CCS(=O)(=O)c2ccccc2)c2ccccc2[C@H]2OC(c3ccc(OCCCO)cc3)=N[C@@]12Cc1ccccc1
- composite z-score [1]: 0.474
- z-score [2]: -0.733
- composite z-score [3]: 0.949
- composite z-score [4]: 1.27
- composite z-score [5]: 0.517
- composite z-score [6]: 0.0101
- composite z-score [7]: 0.337
- composite z-score [8]: -0.0321
- composite z-score [9]: 2.03
- composite z-score [10]: 1.66

SMILES: [N-]=[N+]=Nc1ccccc1C[C@@]1(C(=O)N2CCOCC2)N=C(c2ccc(OCCCO)cc2)O[C@@H]1c1ccccc1
- composite z-score [1]: 1
- z-score [2]: -1.57
- composite z-score [3]: -0.0238
- composite z-score [4]: 1.37
- composite z-score [5]: -0.258
- composite z-score [6]: 0.291
- composite z-score [7]: 0.771
- composite z-score [8]: -0.738
- composite z-score [9]: 1.43
- composite z-score [10]: 1.39

SMILES: CC(C)N1CC=CC23O[C@@H]4C=CCCOC(=O)C4[C@H]2C(=O)N(CCCO)[C@@H]3C1=O (stereo not given in full)
- composite z-score [1]: 0.0707
- z-score [2]: -1.15
- composite z-score [3]: -0.539
- composite z-score [4]: -0.544
- composite z-score [5]: -0.694
- composite z-score [6]: -0.145
- composite z-score [7]: -0.0769
- composite z-score [8]: -0.0546
- composite z-score [9]: 0.263
- composite z-score [10]: -0.659

SMILES: O=C1OCCC/C=C\[C@H]2OC34C=CCN(c5ccc6ccccc6c5)C(=O)[C@H]3N(CCO)C(=O)[C@@H]4C12 (stereo not given in full)
- composite z-score [1]: -0.983
- z-score [2]: -0.0164
- composite z-score [3]: -1.2
- composite z-score [4]: 0.0755
- composite z-score [5]: 0.903
- composite z-score [6]: -0.154
- composite z-score [7]: -0.0533
- composite z-score [8]: -0.0631
- composite z-score [9]: -0.399
- composite z-score [10]: -1.95

SMILES: CN1C2C=C(CCCO)C(C3C(=O)N(C(N)=O)C(=O)C32)C1C1CC1 (stereo not given)
- composite z-score [1]: -0.071
- z-score [2]: -0.225
- composite z-score [3]: -0.645
- composite z-score [4]: -0.495
- composite z-score [5]: -0.458
- composite z-score [6]: -0.0462
- composite z-score [7]: 0.0062
- composite z-score [8]: -0.102
- composite z-score [9]: 0.474
- composite z-score [10]: 0.0218

SMILES: O=C(c1ccccc1)N1C(=O)[C@]2(Cc3ccccc31)N=C(c1ccc(OCCCO)cc1)O[C@@H]2c1ccccc1
- composite z-score [1]: 1.44
- z-score [2]: -2.94
- composite z-score [3]: 0.148
- composite z-score [4]: 1.43
- composite z-score [5]: -0.165
- composite z-score [6]: -0.0758
- composite z-score [7]: 0.108
- composite z-score [8]: -0.535
- composite z-score [9]: 0.688
- composite z-score [10]: 1.46

SMILES: CC(=O)NCCCC[C@@H]1NC(=O)[C@@H]2C[C@H](C(=O)NCCCCCN)[C@H](c3ccc(O)cc3)N2C1=O
- composite z-score [1]: 1.32
- z-score [2]: -0.663
- composite z-score [3]: 1.31
- composite z-score [4]: 0.331
- composite z-score [5]: 0.711
- composite z-score [6]: 0.258
- composite z-score [7]: -0.0794
- composite z-score [8]: -0.158
- composite z-score [9]: 1.31
- composite z-score [10]: 0.766

SMILES: CN(C)C(=O)[C@]1(CCC(=O)OC(C)(C)C)N=C(c2ccc(OCCCO)cc2)O[C@@H]1c1ccccc1CN=[N+]=[N-]
- composite z-score [1]: 1.44
- z-score [2]: -2.19
- composite z-score [3]: -0.502
- composite z-score [4]: 2.31
- composite z-score [5]: 0.392
- composite z-score [6]: 0.26
- composite z-score [7]: 0.4
- composite z-score [8]: 1.13
- composite z-score [9]: 2.9
- composite z-score [10]: 1.81

SMILES: C=CCC(OC(C)=O)[C@@H]1[C@@H](N(Cc2ccc(-c3cccc(C(F)(F)F)c3)o2)C(=O)Cc2ccc(OC)cc2)c2cc(OCCCO)ccc2N1C(=O)c1ccc(-c2ccccc2)cc1 (stereo not given in full)
- composite z-score [1]: -0.433
- z-score [2]: 0.278
- composite z-score [3]: -0.164
- composite z-score [4]: -0.364
- composite z-score [5]: -0.341
- composite z-score [6]: 0.0079
- composite z-score [7]: -0.0793
- composite z-score [8]: -0.577
- composite z-score [9]: -0.205
- composite z-score [10]: 1.13

SMILES: C=CC[C@]1(C(=O)N2CCCCC2)N=C(c2ccc(OCCCO)cc2)O[C@H]1c1ccccc1CN=[N+]=[N-]
- composite z-score [1]: 1.42
- z-score [2]: -2.64
- composite z-score [3]: 0.264
- composite z-score [4]: 1.7
- composite z-score [5]: 0.204
- composite z-score [6]: 0.0246
- composite z-score [7]: -0.138
- composite z-score [8]: -0.769
- composite z-score [9]: 0.447
- composite z-score [10]: 0.875

SMILES: CCOC(=O)C=Cc1cccc(C)c1O
- composite z-score [1]: -0.377
- z-score [2]: 0.717
- composite z-score [3]: 0.111
- composite z-score [4]: -0.122
- composite z-score [5]: -0.335
- composite z-score [6]: -0.1
- composite z-score [7]: -0.0769
- composite z-score [8]: -0.288
- composite z-score [9]: 0.0897
- composite z-score [10]: 0.11
